The results in this text go back to PubChem BioAssay (NCI).

The panel holds about 83,000 compounds, 20% with a hit somewhere; the sample as a whole holds those more often.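 48-hour exposure, single concentration, 96-well plates; percent growth endpoint where 0 means no net growth. Active: below 10.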 Values without a mark were called inactive. Active and inactive are the calls of the source.

What all share (experiment): NCI-60 one-dose screen, 48 h (100 = growth as untreated, 0 = no growth, -100 = all killed)
In one test the test system is SK-MEL-2 melanoma. To be noted: 10 µM unless noted.
The next test has as its system EKVX NSCLC. To be noted: 10 µM unless noted.
In a further test the test system is SN12C renal. As to conditions: 10 µM unless noted.
The next test relates to UO-31 renal. As to conditions: 10 µM unless noted.
In a further test the test system is ACHN renal. To be noted: 10 µM unless noted.
For a further test, the system named is CAKI-1 renal. As to conditions: 10 µM.
The test system of another test is CCRF-CEM leukemia. As to conditions: 10 µM unless noted.
The test system of the next test is MOLT-4 leukemia. As to conditions: 10 µM unless noted.
For the next test, the system named is SR leukemia. As to conditions: 10 µM unless noted.
For a further test, the system named is RPMI-8226 leukemia. To be noted: 10 µM unless noted.
The next test concerns OVCAR-8 ovarian. As to conditions: 10 µM unless noted.
In a further test the test system is OVCAR-5 ovarian. To be noted: 10 µM unless noted.
Another test has as its system OVCAR-4 ovarian. To be noted: 10 µM unless noted.
The next test deals with SK-OV-3 ovarian. To be noted: 10 µM unless noted.
In a further test the test system is IGROV1 ovarian. As to conditions: 10 µM unless noted.
The subject of a further test is OVCAR-3 ovarian. To be noted: 10 µM unless noted.
The next test has as its system HS 578T breast. To be noted: 10 µM unless noted.
The next test concerns NCI/ADR-RES ovarian. As to conditions: 10 µM unless noted.
For another test, the system named is A498 renal. To be noted: 10 µM unless noted.

Take `IP(CCCSc1n(Cc2ccc3ccccc3c2)c(-c2ccccc2)c(-c2ccccc2)[n+]1Cc1ccc2ccccc2c1)(c1ccccc1)(c1ccccc1)c1ccccc1`: the growth was 2.52% (active) in the test on SK-MEL-2 melanoma; 32% in the test on EKVX NSCLC; 57% in the test on SN12C renal; 70.1% with UO-31 renal; 87.9% with ACHN renal; 77.6% in the test with CAKI-1 renal. For the same compound, the growth is 32.5% in the test on CCRF-CEM leukemia; 46.7% in the test on MOLT-4 leukemia; 5.94% (active) in the test with SR leukemia; 14.8% in the test on RPMI-8226 leukemia; 38.6% in the test with OVCAR-8 ovarian; 58.5% in the test on OVCAR-5 ovarian. In addition, the growth with OVCAR-4 ovarian is 23.2%; in the test on SK-OV-3 ovarian it was 29.4%; in the test with IGROV1 ovarian, 23.9%; with OVCAR-3 ovarian it was 8.3% (active); in the test on HS 578T breast, 67.1%; with NCI/ADR-RES ovarian it was 94.1%.

For `N=c1c2cc(-c3ccccc3)oc2ncn1/N=C/c1ccccc1`, the growth in the test on SK-MEL-2 melanoma was 97.2%; in the test on EKVX NSCLC it was 86.5%; in the test with SN12C renal it was 86.1%; in the test with UO-31 renal, 85.6%; in the test with ACHN renal it was 75.1%; in the test with CAKI-1 renal, 67.5%. For the same compound, the growth in the test on A498 renal was 77.8%; in the test on CCRF-CEM leukemia it was 64%; with MOLT-4 leukemia, 65.3%; in the test with SR leukemia it was 16.4%; in the test with RPMI-8226 leukemia it was 99.1%; in the test with OVCAR-8 ovarian it was 96.9%. For the same compound, the growth in the test with OVCAR-5 ovarian is 83.5%; in the test on OVCAR-4 ovarian, 93.2%; in the test on SK-OV-3 ovarian, 96.5%; in the test with IGROV1 ovarian, 63%; with OVCAR-3 ovarian, 59.2%; in the test on NCI/ADR-RES ovarian it was 60.3%.

As for `O=C(Nc1cc(F)cc2cccnc12)c1cnc(N2CCOCC2)cn1`, the growth is 96% in the test with SK-MEL-2 melanoma; 63.6% in the test on EKVX NSCLC; 83.5% in the test with SN12C renal; 46.1% in the test on UO-31 renal; 34.8% in the test with ACHN renal; 64.9% in the test on CAKI-1 renal. The growth was 86.6% in the test on A498 renal; 28.6% with CCRF-CEM leukemia; 29.7% with MOLT-4 leukemia; 38.5% in the test on SR leukemia; 70.5% in the test with RPMI-8226 leukemia; 79.4% in the test on OVCAR-8 ovarian. For the same compound, the growth was 65.6% in the test with OVCAR-5 ovarian; 17.9% in the test on OVCAR-4 ovarian; 95.2% in the test with SK-OV-3 ovarian; 9.55% (active) in the test with OVCAR-3 ovarian; 78.2% in the test with NCI/ADR-RES ovarian.

With `O=C1Nc2ccc(Br)cc2/C1=N\c1nnc(-c2ccc(Cl)cc2)o1`, the growth with SK-MEL-2 melanoma is 87.6%; in the test with EKVX NSCLC it was 72.5%; with SN12C renal, 85.7%; in the test on UO-31 renal, 62.3%; with ACHN renal, 74.9%; in the test with CAKI-1 renal it was 59%. Also, the growth in the test with A498 renal was 69.4%; with CCRF-CEM leukemia it was 35.7%; in the test on MOLT-4 leukemia, 36.6%; with SR leukemia, 10.9%; in the test on RPMI-8226 leukemia, 62.5%; in the test with OVCAR-8 ovarian, 82.6%. Also, the growth in the test on OVCAR-5 ovarian is 98.7%; with OVCAR-4 ovarian it was 86.4%; in the test with SK-OV-3 ovarian it was 73.3%; in the test with IGROV1 ovarian, 55.3%; in the test on HS 578T breast it was 83.1%; in the test with NCI/ADR-RES ovarian, 36.9%.

`COc1ccc(C(=O)n2cc(C=O)c3ccccc32)cc1`: the growth was 104% with SK-MEL-2 melanoma; 97.6% in the test on EKVX NSCLC; 94.7% in the test with SN12C renal; 70.9% with UO-31 renal; 92.4% in the test on ACHN renal; 85% with CAKI-1 renal. Further, the growth was 122% in the test on A498 renal; 103% in the test with CCRF-CEM leukemia; 101% in the test on MOLT-4 leukemia; 65.5% with SR leukemia; 98.2% in the test with RPMI-8226 leukemia; 96.4% with OVCAR-8 ovarian. Besides, the growth in the test on OVCAR-5 ovarian is 102%; with OVCAR-4 ovarian, 111%; with SK-OV-3 ovarian it was 133%; with IGROV1 ovarian it was 93.4%; in the test with HS 578T breast, 101%; with NCI/ADR-RES ovarian it was 94.7%.

In the case of `CCOC(=O)c1c(NC(=O)c2ccc(F)cc2F)sc2c1CCC(=O)C2`, the growth in the test on SK-MEL-2 melanoma is 98.3%; with EKVX NSCLC, 97.7%; in the test on SN12C renal, 99%; with UO-31 renal, 83.8%; in the test with ACHN renal it was 95.6%; in the test on CAKI-1 renal, 80.1%. Further, the growth in the test with CCRF-CEM leukemia is 98.2%; with MOLT-4 leukemia, 95.8%; in the test with SR leukemia, 88%; in the test with RPMI-8226 leukemia it was 106%; with OVCAR-8 ovarian it was 96.9%; in the test on OVCAR-5 ovarian it was 104%. Also, the growth in the test on OVCAR-4 ovarian is 102%; in the test with SK-OV-3 ovarian, 104%; in the test on IGROV1 ovarian, 100%; in the test with OVCAR-3 ovarian it was 113%; in the test on HS 578T breast, 103%; in the test with NCI/ADR-RES ovarian it was 96.8%.

For the compound `CCCCOc1ccc(S(=O)(=O)N2CCN(c3nccc(N4CCOCC4)n3)CC2)cc1`, the growth in the test on SK-MEL-2 melanoma is 33.5%; with EKVX NSCLC, 46.3%; with SN12C renal it was 28.7%; in the test on UO-31 renal it was 24.8%; with ACHN renal, 15.1%; in the test with CAKI-1 renal, 13.8%. Besides, the growth was -1.44% (active) in the test with A498 renal; 49.8% in the test with CCRF-CEM leukemia; 24.2% with MOLT-4 leukemia; 46.3% in the test with SR leukemia; 6.35% (active) in the test with RPMI-8226 leukemia; 49.5% in the test on OVCAR-8 ovarian. Further, the growth was 56.2% in the test on OVCAR-5 ovarian; 49.4% in the test with OVCAR-4 ovarian; 12.8% in the test on SK-OV-3 ovarian; 9.51% (active) in the test on IGROV1 ovarian; 105% in the test on OVCAR-3 ovarian; 69.4% in the test on HS 578T breast. In the test on NCI/ADR-RES ovarian, the growth was 31.2%.
